Bioassay records: PubChem BioAssay, National Center for Advancing Translational Sciences (NCATS)
Only some compounds are listed: those with a hit (about 17% of all), similar ones and a draw of the others.
DT40 TDP1 CPT: DT40-hTDP1 cell growth loss with CPT; chicken DT40 Tdp1-/-;hTDP1 cells + 20 nM CPT, ATP luminescence, 48 h; Potency, µM (titrated, usually from 46.2 µM), for inactives: at the highest dose activity change, negative = growth inhibition, actives largely listed as inhibitors; 12% of 420,000 active; also: % is scaled to controls: 0 for no effect and ±100 for the full control effect; nearly all actives have a fitted effect of over 55% in size
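Cell growth measured by CellTiter-Glo luminescence after a minimum 48 h, 37 C compound exposure with 20 nM CPT in Tdp1-knockout DT40 cells stably expressing hTDP1, seeded 400/well; qHTS titration format.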
DT40 TDP1 no CPT: qHTS for Inhibitors of human tyrosyl-DNA phosphodiesterase 1 (TDP1): qHTS in cells in absence of CPT. DT40 Tdp1-/- hTDP1 cells, no CPT, ATP luminescence, 48 h. Potency, µM (titrated, usually from 46.2 µM), for the others: at the highest dose activity change, negative = growth inhibition, actives largely listed as inhibitors. 15% of 420,000 active; also: % is scaled to controls: 0 for no effect and ±100 for the full control effect; nearly all actives have a fitted effect of over 55% in size
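A cellular qHTS used chicken DT40 cells lacking endogenous Tdp1 but carrying stably transfected human TDP1. Compounds were applied without camptothecin, and cell growth kinetics were judged by ATP-dependent luminescence after ≥48 hr.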
TDP1 block: blocks human tyrosyl-DNA phosphodiesterase 1 | Potency, µM (doses to about 130 µM), for the others: at the top dose activity change, negative = inhibition, hits mostly inhibitors | Q9NUW8 | 0.28% of 350,000 active | recombinant TDP1, AlphaScreen DNA substrate cleavage; also: % is scaled to controls: 0 for no effect and ±100 for the full control effect; nearly all actives have a fitted effect of over 40% in size
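Steps: enzyme plus compound, 15 min RT; add biotin/phosphotyrosine-FITC oligonucleotide (15 nM final), react 5 min; add donor/acceptor beads (10 ug/ml final), 10 min; read AlphaScreen. Tdp1 at 1 nM final.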
ClpP mod: qHTS Assay for Activators of ClpP. ATP-dependent Clp protease proteolytic subunit (Bacillus subtilis (strain 168)), P80244. purified B. subtilis ClpP, FRET peptide cleavage, 20 min. Potency, µM (series often up to 57.5 µM), for inactives: top-dose activity change, negative = active. 1.9% of 340,000 active; active = well fitted falling curve with a large enough effect; inconclusive = small, poorly fitted or top-dose-only effect; inactive = no such curve, though single readings can be large or run the other way; also: the source files actives as falling curves though it sought activators and does not explain the sign; nearly all actives have a fitted effect of over 65% in size
Target sequence (P80244 whole entry, looked up): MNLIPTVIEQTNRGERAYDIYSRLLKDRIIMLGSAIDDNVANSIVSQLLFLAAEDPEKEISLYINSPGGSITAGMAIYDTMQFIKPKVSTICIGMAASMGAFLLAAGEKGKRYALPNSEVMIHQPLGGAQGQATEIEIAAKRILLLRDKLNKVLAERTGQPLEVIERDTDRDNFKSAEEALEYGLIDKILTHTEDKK
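Purified B. subtilis ClpP, 10 microg/mL final in Tris/HCl pH8 with KCl, BSA, glycerol and Tween-20, cleaved an Abz/nitrotyrosine-quenched decapeptide. Fluorescence (ex 320, em 430) was read at 0 and 20 min at room temperature. Delta was normalized to 5.8 microM ADEP and DMSO/no-enzyme controls.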
* hit, by the source's call; ? = inconclusive; · = no result shown. Unless noted, calls follow the shape of the dose curve; as a rule, active = well fitted curve in the direction sought with a large enough effect; inconclusive = small, poorly fitted or top-dose-only effect, or another doubt; inactive = no such curve, though single readings can be large; an effect the other way counts as inactive or inconclusive. Potency is read from the fitted curve at half-maximal effect.

SMILES	DT40 TDP1 CPT	DT40 TDP1 no CPT	TDP1 block	ClpP mod
O=C(Nc1nc2ccccc2[nH]1)c1cccc(Cl)c1	?	?	4%	-5%
Cc1c(C(=O)NC2CCCCC2)sc2ncnc(NCCN(C)C)c12	-1%	-2%	·	·
Cc1ccc(Cn2cc(CCC(=O)NC3CCCCC3)c3ccccc32)cc1	?	15µM*	5%	-7%
O=C(NCCc1csc(-c2cccc(F)c2)n1)c1cccs1	?	16µM*	4%	-11%
CC(C)(C)C(=O)c1c(N)[nH]c(C(=O)c2ccccc2)c1-c1ccc(Cl)cc1	?	?	·	3%
Cc1cc(C)cc(NC(=O)Cn2c(-c3ccccc3Cl)nc3ccccc32)c1	?	-23%	5%	28µM*
CCNc1nc(C)cc(COC)c1C#N	-2%	-3%	-3%	67%
Cn1cc(/C=C2\SC(=O)N(c3ccccc3)C2=O)c2ccccc21	1%	-28%	1%	-1%
Cc1nnc(NC(=O)C(=O)c2cc(C)n(-c3ccc(C)c(C)c3)c2C)s1	-26%	-22%	9%	-5%
CCc1ccc(NC(=O)[C@H](Cc2c[nH]c3ccccc23)NC(=O)[C@@H]2Cc3ccccc3CN2)cc1	18µM*	?	·	-4%
Cc1cc(C)cc(OCC(=O)Nc2ccc3c4c(cccc24)CC3)c1	?	?	-4%	-1%
CC(C)C(NC(=O)COc1ccc2ccccc2c1)C(=O)N/N=C/C=C/c1ccccc1 (stereo not given)	13µM*	?	4%	-2%
Cc1nn(Cc2ccccc2Cl)c2sc(C(=O)Nc3ccccc3N3CCOCC3)cc12	10µM*	?	3%	?
CN(C)N1C(N)=C(C#N)C(c2cccc3ccccc23)C2=C1CC(c1ccccc1)CC2=O (stereo not given)	8.2µM*	7.3µM*	0%	-17%
CCOc1cc(/C=C2\COc3ccccc3C2=O)ccc1OCC(=O)N(C)C	?	10µM*	3%	·
CN(CC(=O)Nc1ccc(Cl)cc1)C(=O)CCc1nc2sc3c(c2c(=O)[nH]1)CCCC3	?	?	·	32µM*
COc1ccccc1N1CCN(C(=O)C2CC2)CC1	8%	-11%	·	·
COc1ccc(OC)c(NC(=O)C2(C)CCN2C(=O)C2(c3ccc(Cl)cc3)CCC2)c1 (stereo not given)	?	?	·	1%
N#Cc1sc2nc(C3CC3)cc(-c3ccc(Cl)cc3)c2c1N	16µM*	?	·	?
CC(=O)c1ccc(NC(=O)CCc2c(C)nc3c(c(C)nn3-c3ccc(C)cc3)c2C)cc1	?	7.3µM*	8%	14µM*
COc1ccc(/C=C\c2onc(C)c2S(=O)(=O)N2CCC(C(=O)Nc3ccc(F)cc3F)CC2)cc1	-9%	-15%	-2%	?
COc1ccc(C(=O)Nc2ccc3cn[nH]c3c2)c(OC)c1	19%	-3%	0%	·
O=C(CCN1C(=O)/C(=C\c2ccc(F)cc2)SC1=S)Nc1ccccc1	-10%	-7%	1%	·
Cc1ccc2[nH]c(C)c(/C=C/c3cc[n+](C)cc3)c2c1	3.3µM*	2.6µM*	·	·
Cc1cccc(NC(=S)NCC23C=CC(O2)C2C(=O)N(c4ccc(Cl)cc4)C(=O)C23)c1 (stereo not given)	?	21µM*	6%	-4%
SMILES	DT40 TDP1 CPT	DT40 TDP1 no CPT	TDP1 block	ClpP mod
COc1ccccc1CN(C)C(=O)COC(=O)c1ccc(Cl)nc1	-16%	?	1%	·
CC[C@H](C)[C@H](NC(=O)[C@H](CCC(=O)O)NC(=O)[C@@H](N)CO)C(=O)N[C@@H](CCC(N)=O)C(=O)N[C@@H](CC(C)C)C(=O)N[C@@H](CCSC)C(=O)N[C@@H](Cc1cnc[nH]1)C(=O)N[C@@H](CC(N)=O)C(=O)N[C@@H](CC(C)C)C(=O)NCC(=O)N[C@@H](CCCCN)C(=O)N[C@@H](Cc1cnc[nH]1)C(=O)N[C@@H](CC(C)C)C(=O)N[C@@H](C)C(=O)N[C@@H](CO)C(=O)N[C@H](C(=O)N[C@@H](CCC(=O)O)C(=O)N[C@@H](CCCNC(=N)N)C(=O)N[C@@H](CCSC)C(=O)N[C@@H](CCC(N)=O)C(=O)N[C@@H](Cc1c[nH]c2ccccc12)C(=O)N[C@@H](CC(C)C)C(=O)N[C@@H](CCCNC(=N)N)C(=O)N[C@@H](CCCCN)C(=O)N[C@@H](CCCCN)C(=O)N[C@@H](CC(C)C)C(=O)N[C@@H](CCC(N)=O)C(=O)N[C@@H](CC(=O)O)C(=O)N[C@H](C(=O)N[C@@H](Cc1cnc[nH]1)C(=O)N[C@@H](CC(N)=O)C(=O)N[C@@H](Cc1ccccc1)C(=O)O)C(C)C)C(C)C	·	·	11%	·
Cc1ccccc1CS(=O)(=O)c1ncc(Cl)c(C(=O)Nc2ccc(F)cc2)n1	3.3µM*	2.1µM*	3%	0%
CC(=O)c1cccc(NC(=O)Cn2cnc(S(=O)(=O)N3CCC(C)CC3)c2)c1	-6%	-19%	-2%	3%
COC(=O)c1cn(-c2nc3ccccc3s2)nn1	?	16µM*	·	-22%
COc1cccc(N2CCN(Cc3nc4ccccc4c(=O)[nH]3)CC2)c1	1%	?	5%	-1%
OC1(c2cccc(C(F)(F)F)c2)CCN(c2ccc(-c3ccccc3)nn2)CC1	-29%	-22%	-2%	-6%
